High-throughput results deposited in PubChem BioAssay by Broad Institute.
LMP1 NFkB inh = Epstein-Barr LMP1 NF-kappaB reporter inhibition; hit rate 0.69% among 350,000; LMP1-induced NF-kappaB luciferase reporter cells, luminescence; inhibition, % at 12.5 µM; in the data active means inhibition above about 41%; inconclusive means no clear call, values can overlap the other calls
PAX8 reporter = lowers PAX8-driven luciferase in RMG-I cells. RMG-I TPO-luciferase reporter, SteadyGlo, 24 h. AID 652154. hit rate 1.2% among 360,000. inhibition, % at 12.6 µM;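 active means mean replicate inhibition at least 60% with every replicate also reaching 60%; inconclusive means only one of the two criteria is met; inactive means mean below 60% and not all replicates reaching 60%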;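 further: luciferase light reporting Pax8 driven TPO promoter activity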
LGR2 antag = blocks bursicon-induced cAMP signaling via Drosophila LGR2. HEK293 LGR2, CRE-luciferase, bursicon-stimulated, 4 h. inhibition, % at 9.99 µM. hit rate 0.35% among 380,000;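 active means drop in luminescence signal, shown as inhibition above about 50% in the replicate tests, limit read from the data, passing the limit was not always enough; inconclusive means probably only some replicates passing the limit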;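 further: agonist challenge used bursicon conditioned medium at about half maximal strength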
MITF TRPM1 inh = reduces MITF-dependent TRPM1 promoter luciferase signal; SK-MEL-5 TRPM1 promoter luciferase, 24 h; inhibition, % at 12.5 µM; hit rate 0.83% among 330,000;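 active means mean inhibition across replicates of 60% or more, whatever share of single replicates reaches that level; inconclusive means some that reach 60%, reason not given; inactive means mean inhibition across replicates below 60%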
EWS-Fli block = inhibitors of EWS/Fli oncoprotein transcriptional activity; A673 NR0B1-luciferase reporter, viability-normalised; inhibition, % at 12.6 µM; hit rate 0.67% among 350,000; AID 651661;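 active means mean inhibition of at least 50% after viability correction, with every replicate also passing that limit; inconclusive means mean reaches 50% but only one of two replicates passes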;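 further: firefly luciferase signal divided by Alamar Blue viability fluorescence both relative to DMSO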
PGC1a acetyl inh = PGC1a acetylation modulation, inhibitor mode. U2OS PGC1a acetylation, AlphaScreen anti-acetyl-lysine; with virally co-expressed GCN5 acetyltransferase. inhibition, % at 15.6 µM. hit rate 0.17% among 350,000;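 active means every replicate shows inhibition of at least 40%; inconclusive means mean inhibition at least 40% but some replicate below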
Numbers stand for hits; i = inactive; ? = inconclusive; nt = no result shown; ! = not active in a repeat. Sampled rows, rich in hits. Any-hit rate of the full collection: about 2.2%.

SMILES	LMP1 NFkB inh	PAX8 reporter	LGR2 antag	MITF TRPM1 inh	EWS-Fli block	PGC1a acetyl inh
c1ccc(CNc2nc(NCCc3ccncc3)c3sccc3n2)cc1	nt	70	i	nt	i	nt
Cc1ccc(S(=O)(=O)N(C)C[C@H]2OCCCC[C@@H](C)Oc3ccc(NS(=O)(=O)c4ccc(F)cc4)cc3C(=O)N([C@H](C)CO)C[C@H]2C)cc1	nt	i	i	nt	i	i
Cc1cccc(C(=O)Nc2cccc(C(=O)N/N=C/c3ccccn3)c2)c1	i	i	i	i	i	i
O=C(c1ccc(F)cc1)N1CC(=O)N2[C@@H](CO)[C@H](c3ccc(-c4ccccc4)cc3)[C@@H]2C1	nt	i	i	nt	i	i
CCCC[n+]1ccn(C2=C([O-])c3ccccc3C(=O)/C2=N\S(=O)(=O)c2ccccc2)c1	i	i	nt	96	nt	i
CCC(=O)N(C)C[C@@H]1Oc2ncc(C#CCC(C)C)cc2C(=O)N([C@@H](C)CO)C[C@H]1C	nt	nt	i	nt	i	i
O=C(C[C@H]1CC[C@H]2[C@@H](COC[C@@H](O)CN2Cc2ccc3c(c2)OCO3)O1)Nc1ccc(-c2ccccc2)cc1	nt	86.6	i	nt	i	i
COc1cccc(C(=O)Nc2nnc(SCC(=O)NC3CC3)s2)c1	i	i	i	i	i	i
COc1ccc(C(=O)N2CC(=O)Nc3ccccc32)cc1S(=O)(=O)N1CCCC1	43	i	i	i	i	i
Cc1ccc(NC(=O)Cc2nnc(SCC(=O)NC3CCCC3)n2C)cc1C	45.3	i	i	i	i	nt
O=C(C1CC1)N1CC2(C1)[C@H](c1ccccc1)[C@H](CO)N2CC1CCCC1	nt	nt	i	nt	i	i
C[C@@H]1CCCCO[C@H](CN(C)Cc2ccc(C(F)(F)F)cc2)[C@H](C)CN([C@@H](C)CO)C(=O)c2cc(NC(=O)CCC(F)(F)F)ccc2O1	nt	i	i	nt	i	i
COc1ccc(N2Cc3cccc(C(=O)NC(C)CCc4ccco4)c3C2=O)cc1 (centres undefined)	47	i	i	i	i	i
Cc1nc(SCC(=O)N(C)C2CCS(=O)(=O)C2)c2ccccc2n1 (centres undefined)	i	i	i	i	i	i
Cn1cccc1CC(=O)NNC(=S)Nc1ccccc1Cl	58	i	i	i	i	i
O=C(c1ccncc1)N1CC(=O)N2[C@H](C1)[C@@H](c1ccc(-c3ccccc3)cc1)[C@@H]2CO	nt	i	i	nt	54	i
CC(=O)OC[C@]12CC[C@H]3[C@@](C)(CC[C@H]4C(C)(C)CCC[C@]34C)[C@@H]1CC(C1=CC(=O)OC1O)O2 (some centres undefined)	nt	nt	nt	nt	56	87
CC(=O)Oc1ccc(/C=C2/CCc3ccccc3C2=O)cc1	i	i	55	i	74	nt
C=C1C(=O)OC2CC1C(OC(C)=O)CC(C)=CCCC(C)=CCCC2(C)O (centres undefined)	nt	nt	nt	nt	i	i
O=C(CCl)N=c1sccn1Cc1ccc(Cl)cc1Cl	i	111	nt	i	i	66
O=C1SCCN1N=Cc1ccc([N+](=O)[O-])o1	i	i	i	65.8	i	i
C[C@H](CO)N1C[C@H](C)[C@H](CN(C)Cc2ccc(Cl)c(Cl)c2)Oc2ccc(NS(=O)(=O)c3cn(C)cn3)cc2CC1=O	nt	i	i	nt	64.7	i
O=c1cc(C2CCCCC2)[nH]c(=O)[nH]1	51.7	i	i	i	i	i
C[C@@H]1CN([C@H](C)CO)S(=O)(=O)c2ccc(-c3ccccc3)cc2O[C@H]1CN(C)Cc1ccccn1	nt	nt	i	nt	72.7	i
CCC(=O)N1CCC2(CC1)CN(C(=O)c1ccccn1)[C@H](CO)c1c2c2ccc(OC)cc2n1C	nt	nt	i	nt	i	i
SMILES	LMP1 NFkB inh	PAX8 reporter	LGR2 antag	MITF TRPM1 inh	EWS-Fli block	PGC1a acetyl inh
COc1ccccc1C(=O)Nc1nc(-c2ccc(S(=O)(=O)N3CCOCC3)cc2)cs1	i	nt	nt	81	nt	i
C[C@@H]1CCCCO[C@@H](CN(C)CC2CC2)[C@@H](C)CN([C@H](C)CO)C(=O)c2cc(NS(=O)(=O)c3cn(C)cn3)ccc2O1	nt	i	i	nt	nt	i
CC(=O)c1c(NCc2ccccc2)nc(=O)n(-c2ccccc2)c1C	i	nt	nt	i	nt	i
O=C(NCC[C@@H]1CC[C@@H](NC(=O)C2CC2)[C@H](CO)O1)c1ccc(F)cc1	nt	nt	i	nt	i	i
C[C@@H]1CCCCO[C@H](CN(C)C(=O)C2CCCCC2)[C@H](C)CN([C@@H](C)CO)C(=O)c2cc(NS(=O)(=O)c3ccc(Cl)cc3)ccc2O1	nt	76	i	nt	i	i
Cc1ccc(S(=O)(=O)Nc2ccc(NC(=O)Nc3cccc(C(F)(F)F)c3)cc2)cc1	i	i	i	i	i	nt
CCCS(=O)(=O)N1CCC(C(=O)NC2CCCC(C)C2C)CC1 (centres undefined)	i	nt	nt	i	nt	i
C[C@H]1CN([C@@H](C)CO)C(=O)c2cccc(NC(=O)Nc3ccccc3)c2O[C@H]1CN(C)Cc1ccccc1	nt	i	i	nt	i	i
Cc1cc(Nc2ccc(C)c(C)c2)c2ccccc2n1	i	i	i	i	i	nt
CCOC(=O)c1cc2sccc2n1CC(=O)N1c2ccccc2CC1C (centres undefined)	i	nt	i	63	nt	nt
O=C(Nc1nccs1)c1sc2ccccc2c1Cl	i	nt	nt	i	nt	i
CCCOCc1ccc(O)c2ncccc12	i	i	i	69	i	i
C[C@H]1CN([C@@H](C)CO)C(=O)c2cccc(NC(=O)Nc3ccccc3)c2O[C@@H]1CN(C)Cc1ccc(-c2ccccc2)cc1	nt	i	i	nt	i	i
C[C@@H]1CCCCO[C@H](CN(C)C(=O)Nc2ccc3c(c2)OCO3)[C@H](C)CN([C@@H](C)CO)C(=O)c2cc(NC(=O)Nc3cccc4ccccc34)ccc2O1	nt	i	i	nt	i	i
COC(=O)C1=CN(Cc2ccc(F)cc2)C=C(C(=O)OC)C1c1ccc(O)c(OC)c1	i	i	i	i	i	nt
N#Cc1cccc(-c2ccc(C3[C@@H]4CN(C(=O)c5ccccn5)C[C@H]3N4)cc2)c1 (some centres undefined)	nt	64!	?	nt	i	i
CCc1ccc(-c2cc(C(=O)Nn3cnnc3)c3ccccc3n2)cc1	77	nt	i	66	78	i
Cc1n[nH]c(C)c1CCC(=O)N/N=C/c1c[nH]c2ccccc12	i	i	i	i	i	i
O=C(Nc1nc(-c2ccccc2)cs1)c1ccccc1NS(=O)(=O)c1ccc(F)cc1	?	86	?	69	nt	nt
